Results filed as inconclusive are left out. Active and inactive are the calls of the source. The call rests on the fitted dose curve; in most records, active means well fitted curve in the direction sought with a large enough effect; inconclusive means small, poorly fitted or top-dose-only effect, or another doubt; inactive means no such curve, though single readings can be large; an effect the other way counts as inactive or inconclusive.
Columns and labels:
[1] = qHTS of pediatric cancer cell lines to identify multiple opportunities for drug repurposing: Primary screen for TC32 cells (AID 1347089); further: nearly all actives have a fitted effect of over 60% in size; further: potency means the concentration at half of the fitted maximal effect
In short: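 A viability screen of TC32 cells was run over 48 h, with primary MIPE doses spanning 0.78 nM–46 µM and NPC doses 0.59 nM–46 µM. ATP luminescence (CellTiter-Glo) served as the read-out.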

[2] = qHTS of pediatric cancer cell lines to identify multiple opportunities for drug repurposing: Primary screen for DAOY cells (AID 1347090); further: nearly all actives have a fitted effect of over 55% in size; further: potency means the concentration at half of the fitted maximal effect
In short: (§1)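 Viability measured as metabolically active cells via CellTiter-Glo luminescence following 48 hours of compound exposure, 11-point dilutions in confirmatory testing. 500-1,000 cells/well plated 5 hours before dosing; controls were DMSO and 2.3 µM bortezomib.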

[3] = qHTS of pediatric cancer cell lines to identify multiple opportunities for drug repurposing: Primary screen for U-2 OS cells (AID 1347096); further: nearly all actives have a fitted effect of over 50% in size
In short: (§2)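 Viability after 48 h compound treatment at 37C, 500-1,000 cells/well, read as ATP luminescence with CellTiter-Glo. Primary screens used 11-point (MIPE, 0.78 nM-46 µM) or 8-point (NPC, 0.59 nM-46 µM) final concentrations; follow-up screens used 11-point dilutions.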

[4] = qHTS of pediatric cancer cell lines to identify multiple opportunities for drug repurposing: Primary screen for Saos-2 cells (AID 1347097); further: nearly all actives have a fitted effect of over 40% in size; further: potency means the concentration at half of the fitted maximal effect
In short: (§3)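 CRCs from 8- or 11-point titrations (lowest final 0.59 nM NPC, 0.78 nM MIPE). Cell viability: CellTiter-Glo after 48 h incubation, 15 min room-temperature development, luminescence imaging.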

[5] = qHTS of pediatric cancer cell lines to identify multiple opportunities for drug repurposing: Primary screen for NB1643 cells (AID 1347099); further: nearly all actives have a fitted effect of over 50% in size; further: potency means the concentration at half of the fitted maximal effect
In short: as §3

[6] = qHTS of pediatric cancer cell lines to identify multiple opportunities for drug repurposing: Primary screen for LAN-5 cells (AID 1347100); further: potency means the concentration at half of the fitted maximal effect
In short: as §2

[7] = qHTS of pediatric cancer cell lines to identify multiple opportunities for drug repurposing: Primary screen for BT-12 cells (AID 1347101); further: nearly all actives have a fitted effect of over 25% in size; further: potency means the concentration at half of the fitted maximal effect
In short: (§4)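 Cells (500-1,000/well) rested 5 h, then received compounds for 48 h; metabolically active cells were measured by CellTiter-Glo luminescence. Final concentrations spanned up to 46 µM (MIPE, 11-point) or 0.59 nM-46 µM (NPC, 8-point) in primary screens, 11-point in follow-ups.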

[8] = qHTS of pediatric cancer cell lines to identify multiple opportunities for drug repurposing: Primary screen for Rh18 cells (AID 1347102); further: nearly all actives have a fitted effect of over 65% in size; further: potency means the concentration at half of the fitted maximal effect
In short: as §2

[9] = qHTS of pediatric cancer cell lines to identify multiple opportunities for drug repurposing: Primary screen for RD cells (AID 1347104); further: nearly all actives have a fitted effect of over 55% in size; further: potency means the concentration at half of the fitted maximal effect
In short: as §3

[10] = qHTS of pediatric cancer cell lines to identify multiple opportunities for drug repurposing: Primary screen for MG 63 (6-TG R) cells (AID 1347105); further: nearly all actives have a fitted effect of over 50% in size; further: potency means the concentration at half of the fitted maximal effect
In short: as §3

[11] = qHTS of pediatric cancer cell lines to identify multiple opportunities for drug repurposing: Primary screen for control Hh wild type fibroblast cells (AID 1347106); further: nearly all actives have a fitted effect of over 55% in size; further: potency means the concentration at half of the fitted maximal effect
In short: as §2

[12] = qHTS of pediatric cancer cell lines to identify multiple opportunities for drug repurposing: Primary screen for Rh30 cells (AID 1347107); further: series mostly up to about 46 µM; nearly all actives have a fitted effect of over 75% in size
In short: as §2

[13] = qHTS of pediatric cancer cell lines to identify multiple opportunities for drug repurposing: Primary screen for Rh41 cells (AID 1347108); further: nearly all actives have a fitted effect of over 70% in size; further: potency means the concentration at half of the fitted maximal effect
In short: as §3

[14] = qHTS of pediatric cancer cell lines to identify multiple opportunities for drug repurposing: Primary screen for A673 cells (AID 1347092); further: nearly all actives have a fitted effect of over 45% in size; further: potency means the concentration at half of the fitted maximal effect
In short: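 Titration-based qHTS on A673 cells: MIPE compounds spanned 11 points (0.78 nM to 46 µM final), NPC compounds 8 points (0.59 nM to 46 µM final). Viability after 48 h was measured by ATP luminescence.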

[15] = qHTS of pediatric cancer cell lines to identify multiple opportunities for drug repurposing: Primary screen for NB-EBc1 cells (AID 1347095); further: potency means the concentration at half of the fitted maximal effect
In short: as §3

[16] = qHTS of pediatric cancer cell lines to identify multiple opportunities for drug repurposing: Primary screen for SK-N-SH cells (AID 1347098); further: nearly all actives have a fitted effect of over 65% in size; further: potency means the concentration at half of the fitted maximal effect
In short: as §4

[17] = qHTS of pediatric cancer cell lines to identify multiple opportunities for drug repurposing: Primary screen for OHS-50 cells (AID 1347103); further: nearly all actives have a fitted effect of over 40% in size; further: potency means the concentration at half of the fitted maximal effect
In short: as §4

[18] = qHTS of pediatric cancer cell lines to identify multiple opportunities for drug repurposing: Primary screen for BT-37 cells (AID 1347094); further: potency means the concentration at half of the fitted maximal effect
In short: as §3

[19] = qHTS of pediatric cancer cell lines to identify multiple opportunities for drug repurposing: Primary screen for SJ-GBM2 cells (AID 1347091); further: potency means the concentration at half of the fitted maximal effect
In short: as §1

[20] = qHTS of pediatric cancer cell lines to identify multiple opportunities for drug repurposing: Primary screen for SK-N-MC cells (AID 1347093); further: potency means the concentration at half of the fitted maximal effect
In short: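 Metabolically active cells were quantified by ATP-dependent luminescence (CellTiter-Glo, 15 min at room temperature) following 48 h treatment. Cells had been plated at 500-1,000 per well and settled for 5 h beforehand.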

Measured: Potency

CCCCCCCCCC(CC)c1ccc(S(=O)(=O)O)cc1 (centres undefined)
active: [4] 30.6 µM
not listed: [14] | [15] | [16] | [17] | [18] | [19] | [20]
inactive: all other assays above

CC1(N2CCC(n3c([C@@H]4CCCNC4)nc4ccccc43)CC2)CCCCCCC1
active: [14] 11.8 µM | [16] 30.4 µM | [6] 20.9 µM | [17] 24.3 µM | [9] 13.2 µM
inactive: [1] | [2] | [15] | [5] | [10] | [12] | [13]

CCCN1CCO[C@@H]2c3cc(O)ccc3OC[C@@H]21
active: [18] 21.7 µM | [15] 16.6 µM | [16] 21.5 µM | [6] 14.8 µM
not listed: [5] | [7] | [9] | [14] | [19] | [20]
inactive: all other assays above

Cc1c(C(=O)Nc2cccc(C(F)(F)F)c2)cc(-c2ccccc2)n1CCCN1CCOCC1
inactive: [1] | [11]
active: [19] 18.7 µM | [14] 11.8 µM | [18] 27.3 µM | [15] 18.7 µM | [4] 18.7 µM | [5] 23.5 µM | [6] 18.7 µM | [17] 24.3 µM | [9] 18.7 µM

CCOP(=O)(OCC)C(C)NC(=O)N(CCCl)N=O (centres undefined)
not listed: [15] | [19]
inactive: all other assays above

O=[N+]([O-])c1ncc[nH]1
not listed: [2] | [3] | [5] | [7] | [11]
inactive: all other assays above

O=C(Oc1ccc([N+](=O)[O-])cc1)N1CCN(Cc2cccc(Oc3ccccc3)c2)CC1
active: [14] 18.7 µM | [20] 18.7 µM | [9] 18.7 µM | [10] 14.8 µM | [11] 3.32 µM
not listed: [2] | [4] | [5] | [7] | [16]
inactive: all other assays above

CC(C)(O)C(=O)Nc1ccc([N+](=O)[O-])c(C(F)(F)F)c1
inactive: [1] | [15] | [3] | [4] | [8]
active: [2] 18.7 µM | [14] 11.8 µM | [16] 24.1 µM | [5] 5.9 µM | [9] 29.6 µM

Nc1ccc([N+](=O)[O-])cc1
not listed: [9] | [17] | [19] | [20]
inactive: all other assays above

O=C(NCC1CCOCC1)c1cnc(Nc2ccc(Cl)cc2Cl)nc1C(F)(F)F
active: [2] 18.7 µM | [14] 18.7 µM | [16] 6.07 µM | [5] 9.35 µM | [10] 29.6 µM
inactive: [1] | [3] | [8] | [11] | [12]

COc1cc2cc(c1Cl)N(C)C(=O)C[C@H](OC(=O)C(C)C)[C@]1(C)O[C@H]1[C@H](C)[C@@H]1C[C@@](O)(NC(=O)O1)[C@H](OC)C=CC=C(C)C2
active: [1] 0.208 µM | [19] 0.001 µM | [14] 0.001 µM | [20] 0.001 µM | [18] 3.85 µM | [15] 0.001 µM | [4] 0.662 µM | [6] 0.001 µM | [7] 0.0485 µM | [17] 0.001 µM
inactive: [8] | [10] | [12] | [13]

C=C[C@@H]1CN2CCC1C[C@H]2[C@H](O)c1ccnc2ccccc12 (some centres undefined)
active: [4] 18.7 µM | [8] 23.5 µM | [9] 37.2 µM
inactive: [1] | [2] | [15] | [3] | [6] | [10] | [11]

ClC1=C(Cl)[C@]2(Cl)[C@@H]3[C@@H]4C[C@@H]([C@H]5O[C@@H]45)[C@@H]3[C@@]1(Cl)C2(Cl)Cl
inactive: [1] | [3] | [12]
active: [2] 38.6 µM | [20] 19.3 µM | [4] 38.6 µM | [17] 28.2 µM

CC=C(C)C(=O)N[C@@H](c1ccccc1)[C@@H](O)C(=O)O[C@H]1C[C@@]2(O)[C@@H](OC(=O)c3ccccc3)[C@@H]3[C@]4(OC(C)=O)CO[C@@H]4C[C@H](O)[C@@]3(C)C(=O)[C@H](OC(C)=O)C(=C1C)C2(C)C
inactive: [3] | [8] | [12]
active: [1] 0.0013 µM | [2] 0.0037 µM | [20] 0.001 µM | [4] 0.0132 µM | [6] 0.001 µM | [17] 0.001 µM

C[C@]12CC[C@H]3[C@@H](CCC4=CC(=O)CC[C@@]43C)[C@H]1CC[C@H]2O
not listed: [3] | [11] | [14] | [17] | [18] | [20]
inactive: all other assays above

O=S(=O)(c1ccc(Cl)cc1)c1ccc(Cl)cc1
inactive: [1] | [2] | [14] | [3] | [6] | [8] | [9] | [10] | [11] | [12] | [13]

c1ccc(CCCN2CCN(CCOC(c3ccccc3)c3ccccc3)CC2)cc1
inactive: [1] | [3] | [11]
active: [2] 29.6 µM | [14] 23.5 µM | [18] 24.3 µM | [5] 26.4 µM | [6] 29.6 µM | [17] 21.7 µM | [9] 29.6 µM

C[C@]12Cc3cn[nH]c3C[C@@H]1CC[C@@H]1[C@H]2CC[C@@]2(C)[C@H]1CC[C@]2(C)O
active: [14] 14.8 µM
not listed: [11] | [12] | [15] | [17] | [18] | [19] | [20]
inactive: all other assays above

COc1cc([C@@H]2c3cc4c(cc3[C@@H](O)C3COC(=O)C32)OCO4)cc(OC)c1O (some centres undefined)
active: [1] 0.37 µM | [19] 0.0148 µM | [14] 0.0372 µM | [20] 0.0469 µM | [15] 0.0066 µM | [4] 0.0209 µM | [5] 6.62 µM | [6] 0.0132 µM | [17] 0.0343 µM
inactive: [3] | [8] | [10] | [12]

Clc1ccccc1C(c1ccccc1)(c1ccccc1)n1cccn1
not listed: [5] | [11] | [15] | [16] | [17] | [19]
inactive: all other assays above

O=[N+]([O-])c1c2ccccc2cc2ccccc12
inactive: [1] | [19] | [3] | [6] | [7] | [8] | [10] | [12]

CCCN(CCC)c1c([N+](=O)[O-])cc(S(N)(=O)=O)cc1[N+](=O)[O-]
active: [2] 48.6 µM | [19] 43.3 µM | [18] 31.7 µM | [15] 30.6 µM | [4] 30.6 µM | [16] 49.8 µM | [5] 48.6 µM | [7] 28.2 µM | [17] 28.2 µM | [9] 38.6 µM | [10] 48.6 µM | [13] 38.6 µM

CCCCCC[C@H]1C(=O)O[C@H](C)[C@H](NC(=O)c2cccc(NC=O)c2O)C(=O)O[C@@H](C)[C@@H]1OC(=O)CC(C)C
active: [2] 0.0372 µM | [19] 0.187 µM | [14] 0.296 µM | [20] 0.0469 µM | [15] 0.0235 µM | [4] 11.8 µM | [5] 23.5 µM | [7] 0.122 µM | [17] 0.0611 µM
inactive: [3] | [11]

O=C(N[C@@H](COc1ccc2[nH]c(=O)[nH]c2c1)c1ccccc1)c1cccn(Cc2ccc(F)c(F)c2)c1=O
inactive: [1] | [3] | [6] | [11] | [12]
active: [19] 20.9 µM | [20] 18.7 µM | [4] 18.7 µM | [17] 30.6 µM

CC(C)[C@H]1C(=O)N[C@H](CO)Cc2c[nH]c3cccc(c23)N1C
inactive: [1] | [19] | [18] | [15] | [3] | [5] | [7] | [8] | [9] | [12] | [13]

N=c1c2c(-c3ccccc3)c(-c3ccccc3)n(Cc3ccccc3)c2ncn1C1CCC(O)CC1 (centres undefined)
active: [19] 18.7 µM | [14] 18.7 µM | [20] 16.6 µM | [18] 0.968 µM | [15] 0.59 µM | [4] 23.5 µM | [5] 4.69 µM | [6] 1.05 µM | [7] 6.85 µM
inactive: [2] | [11]

CC(=Cc1csc(C)n1)[C@@H]1C[C@H]2O[C@]2(C)CCC[C@H](C)[C@@H](O)[C@@H](C)C(=O)C(C)(C)[C@@H](O)CC(=O)O1
inactive: [3] | [5] | [7] | [8] | [11] | [12]
active: [1] 0.0037 µM | [19] 0.0296 µM | [20] 0.001 µM | [15] 0.0166 µM | [4] 0.001 µM | [6] 0.001 µM | [17] 0.001 µM

Source: PubChem BioAssay (NCATS)
